# DAX1 inh-1 – blocks DAX1 repression of SF-1 activated StAR promoter; 1.1% of 370,000 active; inhibition, % at 6.8 µM; HEK293T StAR-luciferase reporter, SF-1/DAX-1 repression relief;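 active = inhibition above the mean over all tested compounds plus 3 SD, cut at about 3.6% in these data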;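 also: 0% = DAX-1 cells with DMSO and 100% = cells lacking DAX-1 with DMSO; higher inhibition means more luminescence from relief of DAX-1 repression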
# hcDAF-12 act – activators of H. contortus DAF-12 nuclear receptor; AID 652067; activation, % at 6.8 µM; HEK293 hcDAF-12 lit1-tk-luc reporter, luminescence; 0% DMSO, 100% Δ7-dafachronic acid; 1.4% of 370,000 active;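 active = activation above the mean of all tested compounds plus 3 SD, cut at about 5.5% in these data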;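 also: 100% = response to 3 µM Δ7-dafachronic acid high control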
# hgDAF-12 ag – agonists of H. glycines DAF-12 nuclear receptor. 1.8% of 370,000 active. activation, % at 6.8 µM. HEK293 GAL4-hgDAF12 UAS-luciferase reporter, agonist luminescence; normalized to butyrate control;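 active = activation above a cutoff set at the mean of all screened compounds plus 3 SD, cut at about 10% in these data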;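 also: 0% = DMSO wells and 100% = sodium butyrate wells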
# DAX1 inh-2 – inhibits human nuclear receptor DAX1; 0.99% of 340,000 active; HEK293 Gal4-DAX1 luciferase reporter, luminescence; inhibition, % at 6.75 µM; AID 504766;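 active = inhibition above the mean over all tested compounds plus 3 SD, cut at about 4.2% in these data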;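 also: 0% = DAX1-transfected cells with DMSO and 100% = empty-vector control cells with DMSO; inhibition shows as a rise in luminescence from relieved DAX1 repression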
# Target sequence (P51843 207-470 limits assumed): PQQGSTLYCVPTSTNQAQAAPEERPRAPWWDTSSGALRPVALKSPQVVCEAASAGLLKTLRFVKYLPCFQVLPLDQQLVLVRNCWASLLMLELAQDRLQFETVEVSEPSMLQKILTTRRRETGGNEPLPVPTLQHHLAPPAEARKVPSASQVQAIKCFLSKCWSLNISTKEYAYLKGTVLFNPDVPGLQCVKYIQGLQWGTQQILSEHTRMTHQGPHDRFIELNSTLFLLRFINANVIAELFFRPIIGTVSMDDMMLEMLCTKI
# ssDAF12 agonist – activators of S. stercoralis DAF-12 nuclear receptor; 1% of 370,000 active; AID 652126; activation, % at 6.8 µM; HEK293 ssDAF-12/GRIP1 lit1-tk-luc reporter, luminescence; % of 3 µM dafachronic acid response;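 active = activation above the mean over all tested compounds plus 3 SD, cut at about 0.9% in these data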;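 also: 0% = DMSO-only wells and 100% = 3 µM delta7-dafachronic acid wells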
# DAX1 inh confirm – confirmation of human DAX1 (NR0B1) inhibitors | inhibition, % at 6.8 µM | 87% of 2,400 active | shares compounds with DAX1 inh-1 | AID 652134 | HEK293T StAR-promoter luciferase reporter, SF-1/DAX-1 repression;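 active = inhibition above the average of every tested compound plus 3 SD, cut at about 3.8% in these data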;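 also: 0% = DAX-1 cells with DMSO and 100% = no DAX-1 control cells with DMSO; active compounds raise luminescence by relieving repression of the StAR reporter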
# SF1 mutant ctr – counter-screen for DAX1 inhibitors: nonselective inhibitors with SF-1 AF2 mutant. inhibition, % at 6.8 µM. HEK293 StAR-luciferase, luminescence. shares compounds with DAX1 inh-1. AID 652136. 78% of 2,400 active;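 active = inhibition above the mean of all tested compounds plus 3 SD, cut at about 3% in these data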;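 also: 0% = DAX-1 transfected cells with DMSO and 100% = cells without DAX-1 with DMSO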
# Active calls of the source: *; . = no result shown. Compounds with a hit are over-represented: about 4.1% of the library has one in this group of screens.
SMILES,DAX1 inh-1,hcDAF-12 act,hgDAF-12 ag,DAX1 inh-2,ssDAF12 agonist,DAX1 inh confirm,SF1 mutant ctr
CCOc1ccc(N(CC(=O)Nc2ccccc2OCC)S(=O)(=O)c2c(C)noc2C)cc1,13*,1,1,0,0,16*,-7
c1ccc(-c2cc(-c3cc(-c4ccccc4)on3)no2)cc1,1,0,1,1,-1,.,.
O=C(c1ccc(F)c(F)c1)N1CCC(Oc2cccnc2)CC1,0,-2,3,.,-2,.,.
COc1ccc(Nc2nc(-c3ccccc3)c3ccccc3n2)cc1,0,2,0,0,-1,.,.
CCCCn1c(N)c(N(CCOC)C(=O)c2ccc3c(c2)C(=O)N(c2cc(C)ccc2C)C3=O)c(=O)[nH]c1=O,1,0,2,0,-2,.,.
CCc1ccc(/C=N/NC(=O)c2ccccn2)cc1,2,6,11*,0,0,.,.
O=C(CSc1nnc(-c2ccccc2F)o1)N1CCCC1,0,2,3,2,-1,.,.
Cc1ccnc(Nc2ccc(CCO)cc2)n1,4.8*,4,11*,.,0,9.5*,5.6*
COc1ccc(CN(C)C(=O)[C@H]2O[C@@H](n3ccc(=O)[nH]c3=O)[C@H](O)[C@@H]2O)cc1OC,4.7*,0,-1,.,-1,0,0
COc1cc(OC)cc(-c2nc(-c3ccc(Br)cc3)no2)c1,0,2,0,1,-1,.,.
Cc1cccc(NC(=O)CCc2nc3sc4c(c3c(=O)[nH]2)CCCC4)c1,-1,-2,3,0,-1,.,.
CC(C)Cc1nnc(NC(=O)C2CC(=O)N(c3ccc4c(c3)OCCO4)C2)s1 (stereo unspecified),0,0,3,0,-1,.,.
C[C@@H]1Cc2cc(O)c(O)c(O)c2C(=O)O1,0,1,0,.,-1,.,.
CCOC(=O)c1sc(NC(=O)CSc2nccn2C)nc1C,5.7*,4,5,0,0,6.8*,4.8*
CCN1CCN(c2ccc(NC(=O)c3cc4ccccc4cc3OC)cc2C)CC1,5.1*,0,11*,1,-1,7.0*,3.1*
O=C(CN1CCN(c2ccccc2)CC1)Nc1ccccc1C(=O)NCCc1ccccc1,4.7*,5.8*,7,3,1,6.7*,4.8*
CS(=O)(=O)N(CC(=O)N1CCOCC1)c1ccc(Cl)cc1,0,6.0*,0,0,0,.,.
O=C(CN(c1ccc2c(c1)OCCO2)S(=O)(=O)c1ccccc1)NCc1ccco1,-1,-2,0,-1,-1,.,.
C/C(=N\NC(=O)c1ccccc1O)c1ccc(NC(=O)Cc2ccccc2)cc1,7.2*,3,8,0,0,6.3*,3.6*
COc1cc(C(=O)N/N=C(\C)c2ccc(NC(=O)Cc3ccccc3)cc2)ccc1O,6.9*,4,8,1,1.1*,6.2*,4.2*
CCC(C)(C)C1CCC(=NNC(=O)c2ccoc2C)CC1 (stereo unspecified),4.7*,3,18*,1,0,2,3.1*
COc1cc(Cl)ccc1OCc1cc(C(=O)N2C[C@@H]3CCC[C@H]2C3)no1,5.2*,4,9,1,0,7.5*,4.9*
O=C1CCn2nc(-c3ccc(Cl)cc3)cc2N1,5.3*,5,8,3,1.0*,6.3*,4.3*
CCCc1c(Cc2cccc(F)c2)ncn1CCc1ccccc1OC,-1,-2,2,.,-1,.,.
CC(C)=CC(=O)Nc1ccccc1C(N)=O,0,-1,2,0,-1,.,.
SMILES,DAX1 inh-1,hcDAF-12 act,hgDAF-12 ag,DAX1 inh-2,ssDAF12 agonist,DAX1 inh confirm,SF1 mutant ctr
O=C(NC(Cc1nn[nH]n1)C(=O)OCc1ccccc1)OCc1ccccc1 (stereo unspecified),-1,1,0,0,-1,.,.
COc1cccc(N2CCN(C(=O)c3ccc(CS(=O)c4ccccc4Cl)o3)CC2)c1 (stereo unspecified),11*,-2,-4,-1,-1,14*,-9
O=C(NCc1ccccn1)c1ccc(-c2ccccc2)cc1,2,2,10,3,0,.,.
CCCN1CCN(CCCNC(=O)c2ccc3nc(N4CCC(C)CC4)sc3c2)CC1,6.0*,5,10,-2,0,9.2*,4.8*
O=C(N/N=C/c1ccc(Cl)cc1Cl)c1n[nH]c2c1CCCC2,1,0,2,0,-1,.,.
Cc1ccc(C2/C(=C(\O)c3c(C)nc4c(C)cccn34)C(=O)C(=O)N2CCN(C)C)o1 (stereo unspecified),0,1,1,2,0,.,.
Cc1cc(C)cc(NC(=O)C(=O)NCCCN2CCCC2=O)c1,7.1*,5.8*,6,2,0,5.1*,5.3*
C[C@@H]1CCCCO[C@@H](CN(C)C(=O)NC2CCCCC2)[C@@H](C)CN([C@H](C)CO)C(=O)c2cc(N(C)C)ccc2O1,0,-1,5,.,0,.,.
CSc1n[nH]c(-c2cccs2)n1,0,-1,-4,.,-1,.,.
Cc1cc(O)c(N=Nc2ccc(C(=O)O)cc2)cc1C,5.2*,3,8,4.3*,0,21*,7.7*
CC(=O)c1cc2c(cc1NC(=O)c1ccc(Cl)cc1)OCCO2,0,3,1,0,0,.,.
COc1ccccc1Nc1nnc(SCC2CCCCO2)s1 (stereo unspecified),5.7*,6.0*,11*,-1,0,4.5*,1
COC(=O)[C@]12C[C@H](CC(=O)N3CCSCC3)C(=O)N(Cc3ccc4c(c3)OCO4)C1=C[C@H](C(C)(C)C)O[C@@H]2C,0,0,-3,.,-1,.,.
Cc1noc(C)c1-c1ccc2ncnc(NCC3CCCCN3C)c2c1 (stereo unspecified),1,0,-1,3,-1,.,.
O=C(CCc1nc2ccccc2s1)Nc1ccccc1,-1,-1,-1,-1,-1,.,.
COc1cccc(/C=N/NC(=O)CNC(=O)COc2ccccc2)c1O,-1,-1,-4,-1,-1,.,.
CCOC(=O)c1nn(-c2ccc3c(c2)OCCO3)cc1O,8.0*,3,13*,0,-1,9.7*,5.7*
O=C(O)c1cc(N/N=C/C=C/c2ccccc2)ccc1Cl,8.6*,5,10,1,0,12*,6.2*
COc1ccc(-c2oc3c(c2C#CC2(O)CCCCC2)C(OC)CCC3)cc1 (stereo unspecified),5.6*,-2,3,.,-1,-1,-1
CCCCC(c1nnnn1CS(=O)(=O)c1ccc(C)cc1)N1CCN(C)CC1 (stereo unspecified),1,-1,1,0,-1,.,.
O=C(Nc1nc2ccc([N+](=O)[O-])cc2s1)c1ccco1,4.2*,2,8,.,0,.,.
